The full list was thinned out, with hits kept by preference.
RmlCD inh mix: RmlC and RmlD coupled enzyme inhibitors, primary screen, biochemical, 384-well, compound mixtures, retest; RmlC/RmlD coupled enzyme inhibition, 384-well mixture HTS; inhibition, % at 5.5 µM; actives 0.39% (n = 110,000); AID 1532, 2009; in the data active means inhibition above about 30%, passing the limit was not always enough; inconclusive means no clear call, values can overlap the other calls
HIV RNase H inh-1: HIV-1 RT RNase H inhibitors, primary screen, biochemical, fluorescence | Gag-Pol polyprotein (Human immunodeficiency virus type 1 group M subtype B (isolate … | RT-RNase H RNA/DNA duplex cleavage | inhibition, % at 10 µM | actives 1.9% (n = 65,000) | AID 565, 2006; in the data active means inhibition above about 50%
HIV RNase H inh-2: HIV-1 RT RNase H inhibitors, retest, confirmation, biochemical; actives 39% (n = 1,000); Recombinant RT RNase H, fluorescent RNA/DNA duplex cleavage; shares compounds with HIV RNase H inh-1; inhibition, % at 10 µM; in the data active means inhibition above about 48%; inconclusive means no clear call, values can overlap the other calls
Each line names hits and unclear results; the compound was inactive in the other large screens (follow-up assays come after a bar, where shown).

CC(C)OC(=O)c1nn2c(C(F)(F)F)cc(-c3ccco3)nc2c1Cl	none (no result: HIV RNase H inh-1)
Cc1ccc(NC(=O)c2ccccc2N(C)S(C)(=O)=O)cc1C	none (no result: HIV RNase H inh-1)
O=C(Nc1ccc(Cl)c(C(F)(F)F)c1)[C@@H]1CC=C[C@@H]2CCN(Cc3ccc(Cl)c(Cl)c3)C(=O)[C@@H]21	none (no result: HIV RNase H inh-1)
CCC(=O)N/C(=N\OCc1ccc(F)cc1)c1nonc1NC(=O)CC	none (no result: HIV RNase H inh-1)
CCC(C)c1ccc(O)c(NC(=O)c2cncc(Br)c2)c1 (stereo not drawn)	none
CCN(CC)CCNC1=CC(=O)OC12CCCCC2	none (no result: HIV RNase H inh-1)
CC(C)CN(C(=O)COC(=O)c1ccc2c(c1)NC(=O)CS2)C1CCS(=O)(=O)C1 (stereo not drawn)	HIV RNase H inh-1 77 | HIV RNase H inh-2 79
CCC(=O)N(Cc1cc(=O)[nH]c2ccccc12)c1cccc(C)c1	HIV RNase H inh-1 69.8 | HIV RNase H inh-2 inactive
CC(C)Oc1ccc(-c2nn(-c3ccccc3)cc2/C=c2\sc3ncnn3c2=O)cc1	HIV RNase H inh-1 70 (no result: RmlCD inh mix) | HIV RNase H inh-2 inconclusive
CC(NC(=O)CNC(=O)OCc1ccccc1)C(=O)N1CC(O)CC1C(=O)OCc1ccccc1 (stereo not drawn)	HIV RNase H inh-1 65.8 | HIV RNase H inh-2 inactive
CCCN1CCC(=O)N([C@H](CSc2ccc(OC)cc2)CC(C)C)CC1	none (no result: HIV RNase H inh-1)
CCOC(=O)CN1C(=O)N[C@@H](CCc2ccccc2)[C@H](C(=O)OC)[C@H]1C	none (no result: HIV RNase H inh-1)
COc1ccc(N(Cc2cc(=O)[nH]c3ccccc23)C(=O)c2ccco2)cc1	none
CCCCCCCCCCCC(=O)N/N=C/c1ccco1	none (no result: HIV RNase H inh-1)
CCOCCCNS(=O)(=O)c1ccc(Br)cc1	none
COCCCn1c(SCC(=O)NCc2ccccc2)nc2ccccc2c1=O	none (no result: HIV RNase H inh-1)
COc1ccc(Cc2nc(-c3cccs3)no2)cc1OC	HIV RNase H inh-1 72 | HIV RNase H inh-2 inactive
CC(=O)c1ccc(C(=O)Nc2nnc(-c3ccc(Cl)cc3)o2)cc1	none
C=CCn1c(SCc2ccc(C(=O)Nc3ccccc3)cc2)nnc1-c1ccccc1	none (no result: HIV RNase H inh-1)
CCOC(=O)CCc1c(C)nc(SCCCn2c(=O)[nH]c3ccccc32)c(C#N)c1C	HIV RNase H inh-1 86 | HIV RNase H inh-2 inactive
COc1ccccc1N1CCN(CC(=O)Nc2cc(C)nn2-c2nc(C)cc(C)n2)CC1	none (no result: RmlCD inh mix)
CSc1ccc(C2Nc3ccccc3-c3cc(C)nn32)cc1 (stereo not drawn)	HIV RNase H inh-1 70.9 | HIV RNase H inh-2 inactive
CN(Cc1ccccc1)C(=O)CN(c1ccc(F)cc1)S(=O)(=O)c1ccc2c(c1)OCCO2	none (no result: HIV RNase H inh-1)
CC1(C)Cc2c(c(N3CCOCC3)nc3sc(C(=O)N4CCCCC4)c(N)c23)CO1	HIV RNase H inh-1 72 | HIV RNase H inh-2 inactive
c1ccc2[nH]c(SN3CCOCC3)nc2c1	HIV RNase H inh-1 90.6 | HIV RNase H inh-2 66.1
O=C(COC(=O)c1ccc(Br)o1)Nc1cccc(S(=O)(=O)N2CCCCCC2)c1	none (no result: HIV RNase H inh-1)
O=C1c2sc3nc4ccccc4n3c2C(=O)N1c1ccccc1Cl	HIV RNase H inh-1 85 | HIV RNase H inh-2 72
COc1ccccc1NC(=O)c1cc2ccccc2o/c1=N\O	HIV RNase H inh-1 89 | HIV RNase H inh-2 inactive
Cc1cc(NC(=O)c2cc(C3CC3)on2)n(-c2ccccc2)n1	none
CN1CCN(C(=O)c2sc(=S)n(-c3ccccc3)c2N)CC1	HIV RNase H inh-1 95 | HIV RNase H inh-2 59
CCOC(=O)c1sc(=S)n(-c2ccccc2)c1N	none (no result: HIV RNase H inh-1)
O=C1CC(N2CCN(C/C=C/c3ccccc3)CC2)C(=O)N1Cc1cccs1 (stereo not drawn)	none
CCOCCn1c(SC)nc2c1c(=O)[nH]c(=O)n2C	HIV RNase H inh-1 59 | HIV RNase H inh-2 inactive
CCOC(=O)CCc1c(C)nc(SCCN2CCCC2)c(C#N)c1C	none
CC1(C)Cc2c(c(N3CCOCC3)nc3sc(-c4ccc(C(=O)O)o4)c(N)c23)CO1	none
CCOc1cc(C2CC(=O)N3CN(C4CCCCC4)CSC3=C2C#N)ccc1O (stereo not drawn)	HIV RNase H inh-1 78.7 | HIV RNase H inh-2 71.5
O=C(c1ccc2c3c(cccc13)CC2)N1CCOCC1	none
CSc1cccc(NC(=O)CN(Cc2ccc(Cl)cc2)S(C)(=O)=O)c1	none (no result: HIV RNase H inh-1)
O=C(O)c1cc(-c2ccco2)nc2ccc(Br)cc12	HIV RNase H inh-1 78 | HIV RNase H inh-2 inactive
C=CCn1c(=O)c(C(=O)Nc2cccnc2)c(O)c2ccccc21	none (no result: HIV RNase H inh-1)
COc1ccc(CCNC(=O)CSc2nc3c(c(=O)n(C)c(=O)n3C)n2C)cc1OC	none (no result: HIV RNase H inh-1)
CCO[C@H]1OC(C(=O)NC2CC2)=C[C@@H](c2csc3ccccc23)[C@@H]1CCCO	none (no result: HIV RNase H inh-1)
Cc1[nH]nc2c1/C(=N/O)CC(c1ccccc1)C2 (stereo not drawn)	none (no result: HIV RNase H inh-1)
CCC(C)Sc1nc2ccccc2n1CC(=O)O (stereo not drawn)	none (no result: HIV RNase H inh-1)
CCCCNC(=O)c1sc(=S)n2c1[nH]c(=O)c1ccccc12	none
CCCOC(=O)NC(CC)COC(=O)Nc1cc(C)ccc1C (stereo not drawn)	HIV RNase H inh-1 92.6 | HIV RNase H inh-2 inactive
CC1Cc2ccccc2N1C(=O)CCn1c(=O)sc2ccccc21 (stereo not drawn)	none
Oc1ccc2c(c1)C1CCCC1(N1CCOCC1)O2 (stereo not drawn)	HIV RNase H inh-1 68 | HIV RNase H inh-2 inactive
CC(C)CN(CC(C)C)S(=O)(=O)N1CCC(C(=O)NCCc2ccc(Cl)cc2)CC1	none (no result: HIV RNase H inh-1)
CCn1c(O)c(/C=N/n2cnnc2)sc1=S	HIV RNase H inh-1 61.0 | HIV RNase H inh-2 inactive
COC(C[C@@H]1O[C@@H]1C(=O)COCc1ccccc1)OC	none (no result: HIV RNase H inh-1)
Cc1ccc2nc(-c3cccc(NC(=O)c4ccc5c(c4)OCCO5)c3)oc2c1	none
C=CCOC(=O)C1=C(C)NC(SCC(=O)N(CC)CC)=C(C#N)C1c1ccccc1 (stereo not drawn)	none (no result: RmlCD inh mix)
C=CCNC(=O)c1c(N)n(-c2ccc3c(c2)OCO3)c2nc3ccccc3nc12	HIV RNase H inh-1 57 | HIV RNase H inh-2 54
COc1ccc2cc3cc(C(=O)Nc4ccc5c(c4)OCO5)oc3nc2c1	HIV RNase H inh-1 62 | HIV RNase H inh-2 inactive
O=C(NCCCN1CCN(c2ccccc2F)CC1)Nc1ccc(F)cc1	none
Cc1cc(C)nc(/N=c2/ssnc2Cl)c1	HIV RNase H inh-1 84 | HIV RNase H inh-2 inactive
O=C1c2sc3nc4c(c(=O)n3c2C(=O)N1c1ccccc1)CCC4	none
CCO[C@H]1OC(C(=O)NCc2ccccc2)=C[C@@H](c2cn(C(C)=O)c3ccccc23)[C@@H]1CCCO	none (no result: HIV RNase H inh-1)
Clc1ccccc1/C=N/c1cc(-c2ccccc2)nn1-c1ccccc1	none (no result: HIV RNase H inh-1)
O=C(Nc1nc(-c2ccco2)c(-c2ccco2)s1)C1CC(=O)N(c2ccc3c(c2)OCCO3)C1 (stereo not drawn)	HIV RNase H inh-1 74 | HIV RNase H inh-2 inactive
C[C@H]1CC[C@@]2(O[C@H](CCO)C[C@H](O)[C@H]2O)O1	none (no result: HIV RNase H inh-1)
CCOc1cc(CC(=O)N[C@@H](CC(C)C)c2ccccc2N2CCCCC2)ccc1C(=O)O	none (no result: HIV RNase H inh-1)
CCC1(CC)C(=O)C2=C3C1[C@H](C(=O)OC)C=C(C(=O)OC)C[C@H]3[C@H]1C(=O)N(CC(=O)OC)C(=O)[C@H]1[C@H]2C (stereo partly drawn)	none (no result: HIV RNase H inh-1)

Assay outcomes deposited in PubChem BioAssay by several laboratories.
